The full list was thinned out, with hits kept by preference.
BL2 CD40 inh: CD40 pathway inhibition in BL2 cells; BL2 NF-kB luciferase reporter, CD40L-induced, 4 h; inhibition, % at 10 µM; hit rate 0.94% among 83,000;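 active = mean inhibition of at least 50% with a set share of replicates also reaching that level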;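 also: 0% = neutral control wells and 100% = IKK inhibitor VII at 50 µM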
* hit, by the source's call; [ ] = remark or other dose.

How did COc1ccc(-c2ccc3c(c2)[C@H]2[C@H](CCN2C(=O)NC2CCCC2)[C@H](CO)N3C)cc1 do in these assays?
BL2 CD40 inh: -8.2

What do the screens show for `O=C(Nc1ccc(C(F)(F)F)cc1)Nc1ccc2c(c1)[C@H]1C[C@H](CC(=O)N3CCc4ccccc4C3)O[C@@H](CO)[C@H]1O2`?
BL2 CD40 inh: 5.9[25 µM]

Results for O=C(Nc1nnc(C2CC2)s1)C1CC(=O)N(c2ccc3c(c2)OCCO3)C1 (configuration not stated) ?
BL2 CD40 inh: 51.2*

How did Cc1cccc(-n2nnnc2SCC(=O)NC2CCCC2)c1 do in these assays?
BL2 CD40 inh: 5.0

What do the screens show for `CCCNC(=O)N1C[C@H]2[C@@H](c3ccccc31)[C@@H](CO)N2Cc1cccc(OC)c1`?
BL2 CD40 inh: -8.9[25 µM]

What do the screens show for `N#C[C@@H]1[C@H](c2ccccc2C2=CCCCC2)[C@@H](CO)N1C(=O)c1ccccn1`?
BL2 CD40 inh: 6.2[25 µM]

How did COc1cc(C(=O)O[C@H]2CC(C)=CC[C@@]3(C)CC[C@@](O)(C(C)C)[C@H]23)ccc1O do in these assays?
BL2 CD40 inh: 51.9*

How did O=C(O)CCC(=O)Nc1ccc(Br)c(Cl)c1 do in these assays?
BL2 CD40 inh: 36.3*

How did O=C(COc1cccnc1[N+](=O)[O-])c1ccc(Cl)s1 do in these assays?
BL2 CD40 inh: 92.2*

Results for O=C(Nc1nccs1)C1CC(=O)N(c2ccc(F)cc2)C1 (configuration not stated) ?
BL2 CD40 inh: 1.5

What do the screens show for `CC(C)N(Cc1ccccc1)C(=O)COC(=O)c1cnc(Cl)c(Cl)c1`?
BL2 CD40 inh: 61.1*

What do the screens show for `CC[N+]1(C)CCC(O)(c2ccc(OC)cc2)C(C(=O)c2ccc(OC)cc2)C1` (configuration not stated)?
BL2 CD40 inh: 97.2*

How did O=C(N/N=C/c1cccnc1)c1ccc2c(c1)OCO2 do in these assays?
BL2 CD40 inh: -32.6

How did COc1ccc(N2CCN(C(=O)COc3cccc4ccccc34)CC2)cc1 do in these assays?
BL2 CD40 inh: -6.1

Results for C[C@H]1CN([C@@H](C)CO)C(=O)c2ccccc2-c2ccccc2CO[C@@H]1CN(C)S(=O)(=O)c1cccc(F)c1 ?
BL2 CD40 inh: -8.4

What do the screens show for `COc1ccc(NC(=O)CCc2c(C)nc3nc(C)nn3c2C)cc1`?
BL2 CD40 inh: 1.6

How did CCOC(=O)c1c(C)[nH]c(C)c1C(=O)COC(=O)CNC(=O)C1CCCCC1 do in these assays?
BL2 CD40 inh: 0.7

How did CCS(=O)(=O)Nc1ccc2c(c1)C(=O)N(C)C[C@H](OC)[C@H](C)CN(C(=O)c1ccc3c(c1)OCO3)[C@@H](C)CO2 do in these assays?
BL2 CD40 inh: -6.5[25 µM]

What do the screens show for `CNC[C@@H]1Oc2c(NC(C)=O)cccc2C(=O)N(C)C[C@H]1C`?
BL2 CD40 inh: 4.8

How did O=C(C[C@@H]1CC[C@H]2[C@@H](COC[C@H](O)CN2Cc2cc(F)ccc2F)O1)NCc1ccc(Oc2ccccc2)cc1 do in these assays?
BL2 CD40 inh: 35.9[25 µM]

How did COc1ccccc1S(=O)(=O)N[C@H]1CC[C@H](CCn2cc(C3CCCC3)nn2)O[C@@H]1CO do in these assays?
BL2 CD40 inh: -2.0

What do the screens show for `N#C[C@@H]1[C@H](c2ccccc2C2=CCCCC2)[C@H](CO)N1C(=O)c1ccccn1`?
BL2 CD40 inh: 11.3[25 µM]

How did C[C@H](CO)N1C[C@H](C)[C@H](CN(C)S(=O)(=O)c2ccc(Oc3ccccc3)nc2)OCc2cn(nn2)CCCC1=O do in these assays?
BL2 CD40 inh: 11.6[25 µM]

How did COc1ccc2c3c([nH]c2c1)[C@@H](CO)N(C(=O)c1ccccn1)CC31CCN(C(=O)C2CCCC2)CC1 do in these assays?
BL2 CD40 inh: -0.9

How did Cc1ccc(S(=O)(=O)N[C@H]2CC[C@H](CCn3cc(C4CCCC4)nn3)O[C@H]2CO)cc1 do in these assays?
BL2 CD40 inh: 4.1

What do the screens show for `COCc1nnc(NC(=O)C2CC(=O)N(c3ccc(C)c(Cl)c3)C2)s1` (configuration not stated)?
BL2 CD40 inh: 0.9

What do the screens show for `CN(C)c1ccc2c(c1)[C@H]1C[C@H](CC(=O)NCc3ccccc3F)O[C@H](CO)[C@H]1O2`?
BL2 CD40 inh: -0.2[25 µM]

What do the screens show for `O=C(Nc1ccccc1)NC1CC(C(=O)O)Nc2cc(Cl)cc(Cl)c21` (configuration not stated)?
BL2 CD40 inh: 4.4[25 µM]

How did O=C(Cc1ccccc1)N1C[C@H]2[C@@H](c3ccccc31)[C@@H](CO)N2C(=O)c1ccc(F)cc1 do in these assays?
BL2 CD40 inh: -5.0[25 µM]

Results for Cc1nnc(NC(=O)c2ccc(-c3ccc(Cl)cc3)o2)s1 ?
BL2 CD40 inh: 2.0

How did COc1ccc(-c2ccc(C(=O)C3CC3)cc2)cc1 do in these assays?
BL2 CD40 inh: -51.2

Results for O=C(Cc1ccccn1)N1CC[C@@H]2[C@H]1c1cc(-c3cccc(F)c3)ccc1N[C@@H]2CO ?
BL2 CD40 inh: -0.9[25 µM]

What do the screens show for `COc1ccc(C#Cc2ccc([C@@H]3[C@H]4CN(C(=O)c5ccncc5)CCCCN4[C@H]3CO)cc2)cc1`?
BL2 CD40 inh: -15.7[25 µM]

Results for C[C@@H]1CC=CC[C@@H](c2ccc3c(c2)OCO3)NC(=O)[C@H](C)N(C)C(=O)c2ccccc2O1 (mixture of isomers) ?
BL2 CD40 inh: 13.4[25 µM]

How did COC(=O)c1ccc(CSc2nnnn2C)o1 do in these assays?
BL2 CD40 inh: 6.1

How did CC(=O)Nc1ccc(S(=O)(=O)CC(=O)CS(=O)(=O)c2ccc(NC(C)=O)cc2)cc1 do in these assays?
BL2 CD40 inh: 5.4

What do the screens show for `CNC[C@H]1Oc2c(NC(=O)NC(C)C)cccc2C(=O)N(C)C[C@H]1C`?
BL2 CD40 inh: -3.3

What do the screens show for `O=C(N[C@@H]1CC[C@@H](CCNC(=O)C2CCCC2)O[C@H]1CO)c1ccccn1`?
BL2 CD40 inh: 2.1

What do the screens show for `C[C@H](CO)N1C[C@H](C)[C@H](CN(C)Cc2ccc(Cl)c(Cl)c2)Oc2c(NC(=O)CCCCCC(=O)Nc3ccccc3N)cccc2C1=O`?
BL2 CD40 inh: -9.4[25 µM]

Results for O=C(Nc1ccc(F)cc1)N1[C@@H]2CNc3ccccc3[C@@H]2[C@@H]1CO ?
BL2 CD40 inh: 14.2[25 µM]

How did Cc1nc(C)c(NC(=O)N2CCc3ccccc32)cc1NC(=O)N1CCc2ccccc21 do in these assays?
BL2 CD40 inh: 9.7

What do the screens show for `O=C1C(=C(I)I)c2ccccc2-c2ccccc21`?
BL2 CD40 inh: 106.0*

Results for O=C(Nc1ccc(C(F)(F)F)cc1)Nc1ccc2c(c1)[C@H]1C[C@@H](CC(=O)N3CCc4ccccc4C3)O[C@H](CO)[C@H]1O2 ?
BL2 CD40 inh: 50.0*[25 µM]

Results for O=C(c1ccc(Nc2nccc(-c3cc4ccccc4s3)n2)cc1)N1CCC(N2CCCC2)CC1 ?
BL2 CD40 inh: 68.3*[25 µM]

What do the screens show for `C[C@H]1CN([C@@H](C)CO)C(=O)c2ccccc2-c2ccccc2CO[C@H]1CN(C)Cc1cccc(C(=O)O)c1`?
BL2 CD40 inh: 6.1[25 µM]

Results for Nc1nc(N)c2cc(Sc3cccc(C(F)(F)F)c3)ccc2n1 ?
BL2 CD40 inh: 31.1

Results for COC(=O)CCS(=O)(=O)c1nc(-c2ccccc2)cc(C(F)(F)F)n1 ?
BL2 CD40 inh: 95.3*

Results for O=C(Nc1ccc(F)cc1)N1C[C@@H]2[C@H](c3ccccc31)[C@H](CO)N2C(=O)c1cccnc1 ?
BL2 CD40 inh: -11.7

Results for COCCOC(=O)C1=C(C)NC(C)=C(C(=O)OC(C)C)C1c1cccc([N+](=O)[O-])c1 (configuration not stated) ?
BL2 CD40 inh: -25.9

How did O=C1NC2c3c(I)sc(I)c3C(=O)C2O1 (configuration not stated) do in these assays?
BL2 CD40 inh: 101.1*

How did c1ccc(OCCSc2nnnn2-c2ccccc2)cc1 do in these assays?
BL2 CD40 inh: -20.1

Compound activity deposited in PubChem BioAssay by Broad Institute.
